Laboratory results from paper PMC5540273 (PLoS ONE, 2017).

Key:
Conditions in all cases: concentration: 1 μM, replicates: in singlicate; n = 1
KIT-autoinhibited = test system: KIT-autoinhibited
KIT = test system: KIT
LATS1 = test system: LATS1
LATS2 = test system: LATS2
LCK = test system: LCK
LIMK1 = test system: LIMK1
LIMK2 = test system: LIMK2
LKB1 = test system: T1, LKB1
T1 construct: gene STK11

LOK = test system: T2, LOK
T2 construct: gene STK10

LRRK2 = test system: LRRK2
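Note: KINOMEscan kinase panel screen.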

SMILES	%Inh (KIT-autoinhibited) [%]	%Inh (KIT) [%]	%Inh (LATS1) [%]	%Inh (LATS2) [%]	%Inh (LCK) [%]	%Inh (LIMK1) [%]	%Inh (LIMK2) [%]	%Inh (LKB1) [%]	%Inh (LOK) [%]	%Inh (LRRK2) [%]
CN(C1=C(c2ccccc2)C(=O)NC1=O)c1ccccc1 [SB-334860]	0	16	0	14	20	15	20	5	1	0
COC(=O)Nc1nc2cc(Oc3ccc(NC(=O)Nc4cc(F)ccc4F)cc3)ccc2[nH]1.Cl [GW701424]	30	100	0	0	57	0	0	0	98.4	0
COCCNC(=O)c1ccc(-c2cc(C(=O)NC3CC3)cc(F)c2C)cc1 [GW868318]	24	26	10	0	4	16	3	49	20	62
Fc1ccc(-c2nn3c(OCC(F)(F)F)cccc3c2-c2ccncc2)cc1 [GW514784]	0	24	41	0	7	0	0	9	0	19
O=c1cc(N2CCOCC2)nc2n(Cc3cccc4ccccc34)ccn12 [GSK2333389]	0	11	0	0	2	0	0	2	0	59
CN1c2ccc(NCc3ccc(F)cc3)cc2-c2c(cnn2C)S1(=O)=O	0	24	0	0	4	0	0	23	0	0
NS(=O)(=O)c1cccc(-c2ccc3ncc(N4CCOCC4)nc3c2)c1 [GSK1535721]	15	14	0	9	0	0	15	3	0	0
O=c1cc(N2CCOCC2)nc2n(Cc3cccc(C(F)(F)F)c3)ccn12 [GSK2297543]	2	13	0	0	22	0	7	10	0	0
Cc1cccc(-c2nc(-c3ccc(S(C)(=O)=O)cc3)sc2-c2ccncc2)c1	7	18	36	50	23	0	1	0	0	2
Cc1nnc(-c2ccc3ncc(-c4ccc(S(C)=O)cc4)n3c2)o1 (stereo not drawn)	7	59	17	13	0	0	0	3	0	3
Cn1ccc2ncnc(Oc3ccc(NC(=O)Nc4ccncc4)c(Cl)c3)c21	0	74	0	0	0	0	0	13	14	0
C[C@@H](Oc1cc(-n2cnc3ccc(NC(=O)NC(C)(C)C)cc32)sc1C(N)=O)c1ccccc1Cl [GSK346294]	1	20	0	12	37	0	25	4	36	0
Cc1cn2c(=O)cc(N3CCOCC3)nc2n1Cc1cccc(Cl)c1Cl [GSK2334006]	0	39	0	0	46	0	6	0	0	30
NS(=O)(=O)CCc1cccc(Nc2nccc(-c3c(-c4cccc(NC(=O)c5c(F)cccc5F)c4)nn4ccccc34)n2)c1 [GSK336735]	13	100	7	7	99.6	67	9	1	99.4	0
CCc1ccnc(/C=C/c2n[nH]c3cc(Sc4ccccc4C(=O)NC)ccc23)c1	96.9	100	9	0	5	0	0	0	23	23
Cl.Oc1cccc(Nc2ccnc3cc(-c4ccncc4)ccc23)c1 [GW494601]	32	99.8	6	0	98.7	0	6	0	31	75
CCn1cnc2c(N)ncnc21 [GW345098]	7	20	0	21	5	26	27	26	25	0
Fc1ccc(-c2ncn(CCCN3CCOCC3)c2-c2ccccn2)cc1 [SB-211742]	0	0	10	0	28	0	0	33	8	0
